Screening results deposited in PubChem by National Center for Advancing Translational Sciences (NCATS).
NPC1 prom act: qHTS Assay for NPC1 Promoter Activators; AID 485313, 2010; Huh7 NPC1 promoter luciferase reporter, 24 h; 320,000 compounds, 2.4% hits; Potency, µM (series often up to 9.22 µM), for the others: at the highest dose activation, usual class: activators; also: % of control where 0% means no effect; nearly all actives have a fitted effect of over 60% in size
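Readout is luciferase luminescence, reflecting NPC1 promoter activation in stably transfected Huh7 cells after 24 h compound exposure at 37 °C in reduced-serum medium with 10% FBS.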
FLuc counter: qHTS profiling assay for firefly luciferase inhibitor/activator using purifed enzyme and Km concentrations of substrates (counterscreen for miR-21 project); Potency, µM (doses to about 57.5 µM), without a hit: at the top dose activity change, negative = inhibition, usual class: inhibitors; 360,000 compounds, 6.9% hits; AID 588342, 2011; purified FLuc, Km substrates, luminescence inhibition;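 also: plate controls were vehicle for no effect and reference inhibitor for full effect; nearly all actives have a fitted effect of over 55% in size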
Target sequence (P08659 whole entry, looked up): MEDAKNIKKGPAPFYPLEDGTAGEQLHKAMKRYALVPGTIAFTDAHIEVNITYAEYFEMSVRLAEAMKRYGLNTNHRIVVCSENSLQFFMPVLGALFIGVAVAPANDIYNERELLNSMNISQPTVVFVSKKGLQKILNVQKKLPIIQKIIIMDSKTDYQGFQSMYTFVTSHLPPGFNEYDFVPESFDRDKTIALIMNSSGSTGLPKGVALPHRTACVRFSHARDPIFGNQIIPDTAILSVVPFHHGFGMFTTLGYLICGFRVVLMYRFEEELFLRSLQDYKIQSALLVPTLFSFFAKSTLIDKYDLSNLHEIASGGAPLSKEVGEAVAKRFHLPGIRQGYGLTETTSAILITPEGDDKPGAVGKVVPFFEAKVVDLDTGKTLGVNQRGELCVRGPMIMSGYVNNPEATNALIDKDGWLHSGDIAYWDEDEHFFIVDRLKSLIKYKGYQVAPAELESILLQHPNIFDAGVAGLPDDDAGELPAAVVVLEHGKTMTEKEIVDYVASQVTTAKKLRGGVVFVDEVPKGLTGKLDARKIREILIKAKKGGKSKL
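Purified P. pyralis luciferase (10nM final) with 10uM D-luciferin and 10uM ATP (Km levels) in 50mM Tris acetate pH 7.5, 10mM Mg acetate, 0.01% Tween-20, 0.05% BSA; qHTS 6-point titration, ~60 µM downward; luminescence read.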
ELG1 repair inh: qHTS screen for small molecules that inhibit ELG1-dependent DNA repair in human embryonic kidney (HEK293T) cells expressing luciferase-tagged ELG1; HEK293T ELG1-luciferase reporter, luminescence, 16 h; DNA damage induced by 5-fluorouridine; Potency, µM (doses to about 46.1 µM), inactives show at the top dose activity change, negative = inhibition, usual class: inhibitors; 330,000 compounds, 2.3% hits; also: % is scaled to controls: 0 for no effect and ±100 for the full control effect; nearly all actives have a fitted effect of over 55% in size
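DMSO vehicle served as the neutral condition. Each well held 2,000 cells given 5-fluorouridine plus compound; after 16 hr at 37 °C/5% CO2, ONE-Glo was added and luciferase measured 30 min later.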
ELG1 genotox: qHTS screen for small molecules that induce genotoxicity in human embryonic kidney (HEK293T) cells expressing luciferase-tagged ELG1 | 330,000 compounds, 1.3% hits | Potency, µM (titrated, usually from 46 µM), for inactives: at the highest dose activity change, positive = activation, most hits filed as activators | AID 504466, 2011 | HEK293T ELG1-luciferase reporter, luminescence, 16 h; also: % of control where 0% means no effect; nearly all actives have a fitted effect of over 60% in size
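HEK293T cells expressing luciferase-tagged ELG1 were exposed to compound or DMSO vehicle for 16 hr at 37 °C and 5% CO2. Luciferase activity was then measured with ONE-Glo after 30 min at room temperature.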
Rab9 promoter act: qHTS Assay for Rab9 Promoter Activators. Huh7 Rab9 promoter-luciferase reporter, luminescence, 24 h. Potency, µM (highest dose often 9.22 µM), without a hit: at the highest dose activation, negative = inhibition, actives largely listed as activators. 320,000 compounds, 2.8% hits. AID 485297, 2010; also: % of control where 0% means no effect; nearly all actives have a fitted effect of over 60% in size
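Stable Rab9-luc Huh7, 1500 cells/well, 2 h settle; cmpd in DMSO, 24 h, 37 °C/5% CO2; luciferase reagent 10 min RT; luminescence.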
SMN2 splice up: qHTS Assay for Enhancers of SMN2 Splice Variant Expression. HEK293 SMN2-luciferase splicing reporter, luminescence, 30-36 h. 210,000 compounds, 2.8% hits. AID 1458, 2008. Potency, µM (top dose mostly 46.1 µM), for inactives: top-dose activity change, positive = activation, actives largely listed as activators; also: % of control where 0% means no effect; nearly all actives have a fitted effect of over 55% in size
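qHTS luciferase splicing reporter: luminescence rises when SMN2 exon 7 is included in transfected HEK293 cells. Compound exposure lasted 30-36 h at 37C, with 4.5 mM final sodium butyrate as control, followed by a ONE-Glo read.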
An asterisk follows results filed as active; ? = inconclusive; / = no result shown; [ ] = remark or other dose. In the library only some 9.2% were active in any assay of this set; here they are far more common. Calls follow the shape of the dose curve; as a rule, active = well fitted curve in the direction sought with a large enough effect; inconclusive = small, poorly fitted or top-dose-only effect, or another doubt; inactive = no such curve, though single readings can be large; an effect the other way counts as inactive or inconclusive. Potency is read from the fitted curve at half-maximal effect.

SMILES | NPC1 prom act | FLuc counter | ELG1 repair inh | ELG1 genotox | Rab9 promoter act | SMN2 splice up
CCOC(=O)c1sc(-c2ccc(C(F)(F)F)cc2)nc1O | 1% | ? | 11% | -2% | -2% | /
COc1ccc(-n2ncc3c2CC(C)(C)CC3NC(=O)c2c(C)cc(=O)oc2C)cc1 (stereo not given) | -3% | 1% | 12% | 1% | -2% | /
COc1cccc(NC(=O)c2ccc(C(=O)c3ccccc3)o2)c1 | ? | 6.7µM* | ? | 0% | ? | 20µM*
Cc1ccc([N+](=O)[O-])cc1NC(=O)CCc1ccccc1 | -6% | -3% | 7% | 0% | 0% | -4%
COc1ccccc1OCCC(=O)Nc1ccc2c(c1)OCO2 | / | / | -11% | 1% | / | /
COc1ccc(NC(=O)Nc2ccccc2F)cc1 | 0.56µM* | 3.4µM* | ? | 2.6µM* | 0.45µM* | 11µM*
CCN(C(=O)CSc1nc2n[nH]c(C)c2c(=N)n1-c1cccc(OC)c1)c1cccc(C)c1 | / | 2% | / | / | / | /
CCOC(=O)Nc1ccc2c(c1)OCO2 | ? | ? | ? | ? | ? | 10%
CCCOc1ccc(-c2nnn(CC(=O)N3CCCCC3)n2)cc1 | 1% | 17µM* | 0% | -6% | -2% | /
CC(=O)c1cccc(N=Nc2c(C)[nH]c3ccccc23)c1 | 2% | 24µM* | 26% | 6% | 4% | 4%
O=C(NNC(=S)Nc1ccccc1)c1ccc(O)cc1 | 3.5µM* | ? | ? | ? | 3.5µM* | /
CCOC(=O)c1ccc(-c2ccc(CO)o2)cc1 | 1.1µM* | 11µM* | ? | ? | 1.6µM* | 7.9µM*
COC(=O)COc1cccc(NC(=O)c2cc(OC)cc(OC)c2)c1 | -3% | ? | 3% | 1% | -4% | -22%
COc1ccc(NC(=O)Cn2cnc3sc(C)c(S(=O)(=O)N4CCN(C)CC4)c3c2=O)cc1Cl | / | 1% | / | / | / | 27%
COc1ccc(-n2ncc3c(N4CCN(c5cccc(C)c5)C(C)C4)ncnc32)cc1 (stereo not given) | / | -2% | / | / | / | /
Nc1c(-c2ccccc2)cnn1-c1cccc(Cl)c1 | 1.1µM* | 3.4µM* | ? | ? | 1.4µM* | /
O=c1c2[nH]c3ccc(F)cc3c2ncn1C1CCCCC1 | ? | -11% | ? | 14% | 4µM* | 7%
C=CCN=Cc1c(C)[nH]n(-c2ccccc2)c1=O | 29% | ? | ? | 14% | 3.5µM* | ?
COc1ccc(-c2cc(CS(=O)(=O)c3ccccc3)on2)cc1 | 3.2µM* | 11µM* | ? | ? | 3.2µM* | 18µM*
O=C(Nc1ccc(F)cc1F)c1noc2c1CCC2 | ? | 15µM* | ? | 13% | ? | ?
Cc1ccc(C(=O)OCC(=O)c2ccc(CC(=O)N3CCOCC3)s2)cc1C | 2% | 24µM* | -7% | 1% | -4% | /
CCc1nnc(NC(=O)c2ccc3c(c2)C(=O)N(C(C)(C)C)C3=O)s1 | 3.5µM* | 2.7µM* | ? | ? | 3.2µM* | ?
COc1ccc(N(C(=O)Cn2nnc(-c3ccc(F)cc3)n2)C(C)C(=O)NC2CCCC2)cc1OC (stereo not given) | -1% | 0% | -10% | 0% | 0% | /
CCC1CCC(C(=O)NC(CCSC)C(=O)NCCc2ccc(S(N)(=O)=O)cc2)CC1 (stereo not given) | -1% | -6% | 0% | -2% | 0% | /
O=C(NCCCn1ccnc1)c1cc(-c2ccncc2)nc2ccccc12 | -18% | 6% | -3% | 0% | 1% | -1%
SMILES | NPC1 prom act | FLuc counter | ELG1 repair inh | ELG1 genotox | Rab9 promoter act | SMN2 splice up
COc1ccccc1C(=O)C1CCCN(C(=O)c2ccccc2Cl)C1 (stereo not given) | 2% | 0% | -2% | -7% | -2% | /
COC(=O)c1cccc(-c2noc(-c3ccccc3F)n2)c1 | ? | 1.7µM* | ? | ? | 0.28µM* | /
CN1/C(=C/C(=O)c2cccs2)Sc2ccccc21 | 5% | 1.2µM* | ? | 1.3µM* | -21% | 7.9µM*
COc1cccc(C(=O)O/N=C(\N)Cc2ccc(Cl)cc2)c1 | 1% | ? | 1% | -2% | -3% | -4%
COc1ccc(CNC(=O)COC(=O)c2cccs2)cc1 | 0% | 24µM* | 14% | 2% | -6% | /
Cc1c(Cl)cccc1NC(=O)COC(=O)c1c2c(nc3ccccc13)CCN(Cc1ccccc1)C2 | -9% | -16% | 13µM* | -7% | -2% | /
Cc1ccc(Nc2ncnc3sc(C)c(C)c23)cc1C | 3% | ? | ? | ? | 0% | ?
CC(C)(C)c1ccc(C(=O)c2c[nH]c(C(=O)O)c2)cc1 | ? | 2.1µM* | ? | 13% | ? | 13µM*
O=C1NC(=Nc2ccc(O)cc2)S/C1=C/c1ccco1 | -19% | -1% | 10% | -6% | -12% | 29%
CCN(CC)CCCNC(=O)c1nn(-c2ccc(OC)cc2)c(=O)c2c1c1ccccc1n2C | / | 3% | / | / | / | -2%
O=C(Cn1ncc2c3ccccc3n(Cc3ccccc3)c2c1=O)Nc1ccccc1C(F)(F)F | / | 1% | / | / | / | -7%
CCOC(=O)N1CCc2c(sc(NC(=O)c3ccc(Cl)s3)c2C(N)=O)C1 | -1% | 11µM* | -13% | -10% | 2% | -92%
COc1cccc(NC(=O)c2oc3ccccc3c2NC(C)=O)c1 | ? | ? | ? | ? | 3.5µM* | ?
Cc1ccc(C(=O)Nc2ccc3c(c2)CCC3)cc1S(=O)(=O)N1CCOCC1 | ? | 17µM* | ? | ? | 2.2µM* | ?
COc1ccc(NC(=O)CN2CCC(C(=O)c3ccc(F)cc3)CC2)c(OC)c1 | -3% | 2% | ? | -13% | -4% | /
COC(=O)C(=Cc1ccc(-c2ccsc2C(=O)OC)o1)C(=O)OC | 7% | 11µM* | 29% | -3% | 21% | /
COc1ccc(/C=N/Nc2nonc2N)cc1 | 13% | ? | ? | 3% | 23% | 5%
O=C(Nc1ccc(Cl)cc1Cl)NC1CCCC1 | 12% | -11% | ? | 10% | ? | 13%
CCn1nc(NS(=O)(=O)c2ccc([N+](=O)[O-])cc2)c2cc3ccc(C)cc3nc21 | -4% | ? | -11% | -4% | -3% | /
CCC(C(=O)NCc1ccc(F)cc1)N(Cc1cccs1)C(=O)c1snc(C(N)=O)c1N (stereo not given) | -1% | 2% | -25% | -12% | 0% | /
CCc1nnc(NC(=O)C2CCCN(S(=O)(=O)c3ccc(OC)cc3)C2)s1 (stereo not given) | 3% | 19µM* | ? | 12% | 15% | /
COc1cccc(-c2cc(C(=O)N3C(C)CCCC3C)no2)c1 (stereo not given) | 5µM* | 11µM* | ? | 7.1µM* | 3.2µM* | 14µM*
Cn1c(=O)[nH]c(=O)c2c1nc(N1CCCCC1)n2CCCSc1nc2ccccc2s1 | -12% | 10% | 21µM* | -4% | 1% | -23%
CC(C)c1ccc(S(=O)(=O)N2CCC(n3c(C(F)(F)F)nc4cccnc43)CC2)cc1 | / | -6% | / | / | / | /
